In PubChem BioAssay AID1259423 (Fisher Drug Discovery Resource Center, 2018):
Out of some 270,000 compounds screened, about 410 (0.15%) were called active. Rule as the data show it: active = activation above about 40%; inactive = the rest, inconclusive results apart. What follows is part of a selection rich in actives, with near analogues and random picks from the rest.

Test system: Aedes aegypti neuropeptide Y-like receptor 7 (NPYLR7)
Experiment: agonists of mosquito NPYLR7 receptor, primary screen, cell-based, Aedes aegypti, calcium fluorescence, mosquito biting behavior (AID 1259423);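 also: 0% = vehicle and 100% = reference agonist at the receptor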
Settings: HEK293T NPYLR7/Galpha15, GCaMP6s calcium fluorescence, at 10 µM, stronger effect = higher value
[1] = measured here: Max-Min RFU normalised activation

Row | Compound | activation | activation [1] [%]
1 | O=C(Nc1ccc(C(F)(F)F)cc1)C1CCCN(c2ccc(-c3ccco3)nn2)C1 (configuration not stated) | -4.36% (inactive) | -8.71
2 | COc1ccc(C=CC(=O)c2ccc(I)cc2)cc1OC | 1.5% (inactive) | 6.21
3 | C/C=C/c1cc(C(=O)N2CCN(CCO)CC2)cc(OC)c1OC | 2.68% (inactive) | 0.348
4 | CN(Cc1ccccc1)C1(C(=O)NCC2COCCO2)Cc2ccccc2C1 (configuration not stated) | 2.27% (inactive) | -0.863
5 | Clc1ccc(-c2noc3c2CN(CCn2cc(Cl)cn2)CC3)cc1 | 74.9% (active) | 54.3
6 | CCc1cc(=O)[nH]c(-n2nc(C)cc2NC(=O)C2c3ccccc3Oc3ccccc32)n1 | 10.2% (inactive) | 5.92
7 | O=C(CNCCN1CCOCC1)N(Cc1ccccc1)Cc1cccs1 | -7.58% (inactive) | -12.6
8 | CCOC(=O)C1CCN(C(=O)CC2CSc3nc4c(c(=O)n32)CCCC4)CC1 (configuration not stated) | -0.315% (inactive) | -2.68
9 | COc1ccc(C(=O)NNc2nc3c(C)c(C)ccc3s2)cc1 | 3.57% (inactive) | -0.501
10 | Cc1ccc(F)c(-n2nnnc2CSCC(=O)NC(C)(C)C)c1 | 1.4% (inactive) | 3.68
11 | COc1ccccc1-c1cc(C(=O)N2CCCC2)n2nc(C(C)(C)C)cc2n1 | 3.24% (inactive) | 10.6
12 | Cc1ccc(CN(Cc2ccc(F)cc2)C(=O)CNCCN2CCOCC2)s1 | 56.1% (active) | 58
13 | COC(=O)C1Cc2ccccc2CN1Cc1cccc(C(=O)N(C)C)c1 (configuration not stated) | 1.77% (inactive) | -13.5
14 | CON(C)C(=O)c1cccc(CN2CCS(=O)(=O)CC2)c1 | 7.7% (inactive) | 4.38
15 | COc1c(C=NNC(=O)c2cc(Br)ccc2O)sc2ccccc12 | -6.22% (inactive) | -11.5
16 | COc1ccc(C(CC(=O)N(C)Cc2cnccn2)c2ccccc2)cc1 (configuration not stated) | 16% (inactive) | 4.14
